The full ranking holds about 81,000 sequences; the median of “one-hybrid fitness for binding parS DNA” is about -0.17, and the highest 2% start at about 0.51. Many of the other results were omitted from the sample, so the highest values are more common in it than they were.
B1: Caulobacter ParB omega fusion; a variant is named by its letters at X, in order, B8GW30 (parent)
chain: MESVVVGEPGMSEGRRGLGRGLSALLGEVDAAPAQAPGEQLGGSREAPIEILQRNPDQPRRTFREEDLEDLSNSIREKGVLQPILVRPSPDTAGEYQIVAGERAWRAAQRAGLKTVPIMVRELDDLAVLEIGIIENVQRADLNVLEEALSYKVLMEKFERTQENIAQTIGKSXSHVANXMRLLXLPDEVQSYLVSGELTAXHARAIAAAADPVALAKQIIEGGLSVRETEALARKAPNLSAGKSKGGRPPRVKDTDTQALESDLSSVLGLDVSIDHRGSTGTLTITYATLEQLDDLCNRLTRGI

Variants of: B1
Test: one-hybrid fitness for binding parS DNA (scaled: cognate 1, non-cognate 0); higher = stronger binding
Conditions: with parS DNA site
How it was run: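 Values were rescaled so that cognate is 1 and non-cognate is 0. Each is a fitness, the log change in a variant's read ratio to wild type from Illumina reads of plasmids before and after selection, with three replicate libraries pooled and variants under 10 reads dropped. Selection of the Caulobacter ParB libraries, four specificity codons randomised, used E. coli USO with a HIS3 reporter, site 19 bp from the promoter, on M9-minus-histidine with 0.1 mM IPTG and 5 mM 3-AT for 48 hours at 37°C.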

Point of comparison: RMSN, “one-hybrid fitness for binding parS DNA” value 0.449. Against it:
- FMNC — lower, ≤ 0.2
- QHYS — lower, ≤ 0.2
- AARS — lower, ≤ 0.2
- AYIV — lower, ≤ 0.2
- GHTQ — lower, ≤ 0.2
- WFQV — lower, ≤ 0.2
- RDAG — lower, ≤ 0.2
- RSAF — lower, 0.266
- REAG — lower, ≤ 0.2
- RPAG — lower, ≤ 0.2
- RSAG — higher, 0.992
- RCAG — higher, 1.02
- RPEM — lower, ≤ 0.2
- VMQS — lower, ≤ 0.2
- RGMM — lower, ≤ 0.2
- RGMG — higher, 0.604
- RGMS — higher, 0.672
- RGMN — lower, ≤ 0.2
- RGMC — higher, 0.543
- RGMY — lower, ≤ 0.2
- RGMP — lower, ≤ 0.2
- RGMD — lower, ≤ 0.2
- RGMQ — lower, ≤ 0.2
- PVHI — lower, ≤ 0.2
- HKLN — lower, ≤ 0.2
- WWDG — lower, ≤ 0.2
- RNHR — lower, ≤ 0.2
- DEPC — lower, ≤ 0.2
- RVWP — lower, ≤ 0.2
- RVWH — lower, ≤ 0.2
- RVDQ — lower, ≤ 0.2
- RVSM — lower, 0.347
- RVNM — lower, 0.324
- RVSR — lower, ≤ 0.2
- RVNQ — lower, ≤ 0.2
- RVWG — higher, 0.982
- RVDG — higher, 0.874
- RVSG — higher, 0.999
- RVNG — higher, 0.992
- RVDK — lower, ≤ 0.2
- AQKQ — lower, ≤ 0.2
- HTYC — lower, ≤ 0.2
- VSWE — lower, ≤ 0.2
- SPNG — lower, ≤ 0.2
- LCPA — lower, ≤ 0.2
- LGTD — lower, ≤ 0.2
- MNAP — lower, ≤ 0.2
- PHSE — lower, ≤ 0.2
- DQES — lower, ≤ 0.2
- NCWT — lower, ≤ 0.2
- RCSE — lower, ≤ 0.2
- MTTC — lower, ≤ 0.2
- RVHK — lower, ≤ 0.2
- RVRF — lower, 0.266
- RVRG — higher, 0.955
- RVHG — higher, 1.03
- RVYP — lower, 0.213
- RVHQ — lower, ≤ 0.2
- RVYN — higher, 0.46
- RVCG — higher, 0.972
- RVCF — lower, 0.249
- RVCR — lower, ≤ 0.2
- RVYG — higher, 1.02
- RVRM — lower, 0.392
- MWSG — lower, ≤ 0.2
- WLTK — lower, ≤ 0.2
- SYTT — lower, ≤ 0.2
- YPIF — lower, ≤ 0.2
- ESYW — lower, ≤ 0.2
- ARYC — lower, ≤ 0.2
- RVQG — higher, 0.999
- RVQF — lower, 0.234
- RVGG — higher, 1.01
- RVLD — lower, 0.245
- RVQR — lower, ≤ 0.2
- RVGK — lower, ≤ 0.2
- RVLN — lower, 0.423
- RVGR — lower, ≤ 0.2
- RVLG — higher, 0.992
- EAAT — lower, ≤ 0.2
- GLPN — lower, ≤ 0.2
- PHRK — lower, ≤ 0.2
- FRSF — lower, ≤ 0.2
- RIWR — lower, ≤ 0.2
- RKWR — lower, ≤ 0.2
- RKWM — lower, 0.254
- RRWH — lower, ≤ 0.2
- RIWC — higher, 0.936
- RRWC — higher, 0.739
- RIWQ — lower, ≤ 0.2
- RHWH — lower, ≤ 0.2
- RKWC — higher, 0.887
- RHWC — higher, 0.759
- RHWD — lower, ≤ 0.2
- RRWN — lower, 0.323
- SIKI — lower, ≤ 0.2
- YAQR — lower, ≤ 0.2
- PSHG — lower, ≤ 0.2
- PMWK — lower, ≤ 0.2
- IENR — lower, ≤ 0.2
- ANYG — lower, ≤ 0.2
- HGQS — lower, ≤ 0.2
- KWCC — lower, ≤ 0.2
- NAYS — lower, ≤ 0.2
- ENRN — lower, ≤ 0.2
- TWCR — lower, ≤ 0.2
- THVD — lower, ≤ 0.2
- RMWC — higher, 0.984
- RSWH — lower, ≤ 0.2
- RLWF — lower, 0.255
- RSWC — higher, 0.847
- RLWC — higher, 0.952
- RMWM — lower, 0.344
- RCWC — higher, 0.959
- RLWM — lower, 0.342
- REWC — lower, ≤ 0.2
- RSWN — lower, 0.412
- RPWC — lower, ≤ 0.2
- RMWL — lower, ≤ 0.2
- LRIP — lower, ≤ 0.2
- LILQ — lower, ≤ 0.2
- ENVC — lower, ≤ 0.2
- PHDG — lower, ≤ 0.2
- NQKT — lower, ≤ 0.2
- QLHL — lower, ≤ 0.2
- SRVM — lower, ≤ 0.2
- CYAS — lower, ≤ 0.2
- LQFE — lower, ≤ 0.2
- IFWT — lower, 0.24
- YSKG — lower, ≤ 0.2
- TVTW — lower, ≤ 0.2
- LNPP — lower, ≤ 0.2
- GYPI — lower, ≤ 0.2
- RLFT — higher, 0.838
- RLAK — lower, ≤ 0.2
- RLFQ — lower, ≤ 0.2
- RLAT — higher, 0.938
- RLAQ — lower, ≤ 0.2
- RLFR — lower, ≤ 0.2
- SNGD — lower, ≤ 0.2
- SLHC — lower, ≤ 0.2
- QQSF — lower, ≤ 0.2
- CLAL — lower, ≤ 0.2
- LSRM — lower, ≤ 0.2
- SMQP — lower, ≤ 0.2
- RRSR — lower, ≤ 0.2
- RRSN — higher, 0.695
- RRSP — lower, ≤ 0.2
- RRSS — higher, 0.653
- RRSD — lower, ≤ 0.2
- RRSH — lower, ≤ 0.2
- EKER — lower, ≤ 0.2
- TCNL — lower, ≤ 0.2
- QSVW — lower, ≤ 0.2
- TGSG — lower, ≤ 0.2
- MLIG — lower, ≤ 0.2
- TASY — lower, ≤ 0.2
- GFDT — lower, ≤ 0.2
- RSST — higher, 0.883
- RCST — higher, 0.923
- RPST — lower, ≤ 0.2
- RSSM — lower, 0.327
- RDST — lower, ≤ 0.2
- REST — lower, ≤ 0.2
- PKQP — lower, ≤ 0.2
- RNAS — higher, 0.914
- RNAH — lower, ≤ 0.2
- RNFS — higher, 0.719
- RNFN — lower, 0.256
- RNAD — lower, ≤ 0.2
- RNFD — lower, ≤ 0.2
- KHDT — lower, ≤ 0.2
- WNNG — lower, ≤ 0.2
- RVFY — higher, 0.464
- RVFT — higher, 0.917
- RVAT — higher, 0.916
- RVFM — lower, 0.363
- RVAF — lower, 0.259
- RVAR — lower, ≤ 0.2
- SPGM — lower, ≤ 0.2
- RMYK — lower, ≤ 0.2
- RMSP — lower, 0.204
- RMYC — higher, 1.01
- RMSC — higher, 0.956
- RMCF — lower, 0.217
- RMYF — lower, 0.289
- RMRH — lower, 0.261
- RMCR — lower, ≤ 0.2
- RMRD — lower, ≤ 0.2
- RMCC — higher, 0.985
- RMRC — higher, 0.867
- LSPY — lower, ≤ 0.2
- LVGR — lower, ≤ 0.2
- GTAK — lower, ≤ 0.2

From a collection of fitness landscapes (doi:10.1016/j.celrep.2020.107928)
